Source: PubChem
GRIN3A LBD mod = NR3A (human) ligand-binding domain modulation | NR3A LBD differential scanning fluorimetry, Tm shift; 0% = protein alone, 100% = glycine-bound protein | Tm shift relative to glycine control, % at 25 µM | 340,000 compounds, 2.5% hits | AID 1259313;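 active means melting temperature shift of at least 10% of the positive control shift, at one fixed dose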
rCAG binder = molecules binding r(CAG) RNA repeats. r(CAG) RNA repeat, TO-PRO-1 dye displacement fluorescence. inhibition, % at 3 µM. 370,000 compounds, 1.3% hits. AID 651821;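 active means inhibition above the plate cutoff, the mean of all test compounds on that plate plus 3 SD, cut at about 35% in these data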;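 further: 0% = DMSO alone and 100% = 100 µM mitoxantrone as full dye displacement; higher means more dye released from RNA so lower well fluorescence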
Myeloid diff MLP = myeloid differentiation induction. ER-HoxA9 myeloid progenitors, lysozyme-GFP differentiation, flow cytometry. calls only at 10 µM. 360,000 compounds, 1% hits. AID 624256;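 active means normalized GFP-positive differentiation at or above the plate's own cutoff, the solvent-only control mean plus 3 SD; inconclusive means no clear call, values can overlap the other calls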;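 further: cells exposed to compound for four days before flow analysis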
MPTP block = blocks calcium-induced mitochondrial swelling; isolated mouse mitochondria, Ca2+ swelling absorbance, 30 min; inhibition, % at 10 µM; 360,000 compounds, 1.4% hits;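 active means inhibition of 50% or more, scaled per plate between neutral and stimulator controls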;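 further: 0% = DMSO wells given calcium and 100% = 1 mM EGTA wells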
FAS-TE inh = FAS thioesterase (human) inhibition | recombinant FAS-TE, OMFH fluorogenic substrate, fluorescence endpoint | 360,000 compounds, 0.67% hits | AID 602261 | inhibition, % at 15 µM;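 active means compounds whose normalised, plate-corrected inhibition of enzyme fluorescence in the single-dose primary screen is 50% or more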;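 further: 0% = DMSO with enzyme and 100% = substrate without enzyme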
Rh123 counter = membrane potential counter-screen of mitochondrial pore inhibitors; isolated mitochondria, Rhodamine 123 fluorescence; inhibition, % at 10 µM; shares compounds with MPTP block; 5,000 compounds, 78% hits; in the data active means inhibition above about 22%;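 further: 0% = DMSO vehicle and 100% = positive control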
MPTP abs DR = MPTP inhibition, dose response swelling confirmation; shares compounds with MPTP block; isolated mitochondria swelling, absorbance; IC50, µM; 780 compounds, 58% hits; AID 651561; in the data active means IC50 below about 20 µM
MPTP cs DR = active in counter-screen for permeability transition pore inhibitors | shares compounds with MPTP block | isolated mitochondria counterscreen, fluorescence read-out | IC50, µM | 780 compounds, 49% hits | AID 651564; in the data active means IC50 below about 80 µM
* = called active by the depositor; i = inactive; ? = inconclusive; . = no result shown; + = active, no number; ! = not active in a repeat. In the library only some 5.7% were active in any assay of this set; here they are far more common.

SMILES	GRIN3A LBD mod	rCAG binder	Myeloid diff MLP	MPTP block	FAS-TE inh	Rh123 counter	others
CSc1cccc(NC(=O)/C=C/c2ccc(Cl)cc2)c1	17*	8	i	90*	28	90*
CC(C)C[C@H](NC(=O)c1ccc(Cl)cc1Cl)C(=O)N1CCC[C@H]1C(=O)NCc1ccccc1	.	-2	.	.	.	.
CC1=CN2C(=N)/C(=C/c3ccc(Sc4ccc(Cl)cc4)o3)C(=O)N=C2S1	9	15	i	58*	-2	41*
COc1ccc(-n2nc(C(=O)NCC(=O)NC3CCCCC3)c3ccccc3c2=O)cc1	4	-3	i	0	3	.
CCOC(=O)[C@H]1[C@H]2COc3ccc(C)cc3[C@@H]2N2C(=O)c3cc(Cl)ccc3NC(=O)[C@@]12C	-3	-1	i	-1	16	.
CCN(CC)S(=O)(=O)c1ccc(Oc2ccccc2)c(N)c1	1	-5	i	1	2	.
CN(Cc1ccccc1OCCO)CC1CCCN(CCc2ccc(Cl)cc2)C1 (stereo not drawn)	-3	-5	i	2	-5	.
Cn1c(-c2ccc(Br)o2)nc2cc(Br)ccc21	13*	1	i	64*	2	-8	MPTP abs DR=i;MPTP cs DR=>80
S=C(Nc1ccccc1)Nc1ccc(OCc2ccc(Cl)cc2Cl)cc1	14*	5	i	85*	6	89*
C=CCc1cccc(/C=C/c2cc(=O)c3ccccc3[nH]2)c1O	-30	6	i	60*	-6	50*
COc1ccc(NC(=O)Cc2cccc(F)c2)cc1S(=O)(=O)Nc1ccccc1Cl	-6	9	i	52*	28	70*
Cc1ccc(N2C(=O)C3CCCN3C2=S)c(C)c1 (stereo not drawn)	0	3	i	-1	-7	.
COc1cc(-c2nnc(SCC(=O)NN=Cc3c[nH]c4ccccc34)n2-c2ccccc2)cc(OC)c1OC	.	12	.	.	.	.
CC(C)S(=O)(=O)c1csc(NC(=O)Nc2ccc(Cl)cc2)c1	33*	7	i	76*	6	79*
CCN(C)C1CN(Cc2cn(CCCC(=O)OC)nn2)S(=O)(=O)C1 (stereo not drawn)	.	-1	i	0	-12	.
O=C(Nc1ccc(Cl)cc1)N1CCN(c2ccccc2)CC1	-1	-3	i	66*	2	75*
CCCCC(=O)NCCc1ccc(OC)cc1	-1	-4	i	15	-2	.
COc1ccc(OC)c(NC(=O)CSc2ncnc3c2cnn3-c2ccccc2Cl)c1	1	.	+	84*	36	82*
CN(C(=O)CCc1cn(C)c2ccccc12)c1ccc(Oc2cccnc2)cc1	.	3	.	.	.	.
CCC(C)Sc1cc(-c2nc3ccc(C)cn3c2NCc2ccccc2)ccc1OC (stereo not drawn)	-30	6	i	54*!	37	105*
Cc1ccc(C(=O)NNC(=O)C2CCN(S(=O)(=O)c3ccc(Cl)cc3)CC2)cc1	-3	0	i	-2	-9	.
C[C@H]1Cn2cnc(C(=O)N(C)Cc3ccccc3)c2C(=O)N1	.	1	.	.	.	.
S=C(Nc1ccc(Oc2ccccc2)cc1)N1CCN(c2ccccn2)CC1	-1	9	i	80*	22	79*
CCOc1ccc(N(CC(=O)Nc2ccc(CC)cc2)S(=O)(=O)c2c(C)[nH]c(=O)[nH]c2=O)cc1	-6	34	i	0	1	.
O=C(N/N=C/c1ccc(O)c(O)c1)c1cc(-c2ccccc2)nc2ccccc12	5	15	i	10	0	.
SMILES	GRIN3A LBD mod	rCAG binder	Myeloid diff MLP	MPTP block	FAS-TE inh	Rh123 counter	others
O=C(NC(NC(=S)Nc1c(Cl)cccc1Cl)C(Cl)(Cl)Cl)OCc1ccccc1 (stereo not drawn)	17*	11	i	100*	28	67*
Cn1c(=O)c2[nH]c(CCCCCCCCc3nc4ccccc4[nH]3)nc2n(C)c1=O	0	0	i	102*	-2	94*
O=C(OCc1cccc([N+](=O)[O-])c1)c1ccc2ccccc2n1	0	-5	i	-1	32	.
CC(C)(C)c1ccc(C(=O)N/N=C/c2cccc(Cl)c2)cc1	-7	7	i	81*	25	84*
CCOC(=O)c1sc(NC(=O)c2cccc(S(=O)(=O)N3CCc4ccccc43)c2)c(C#N)c1C	21*	26	i	91*	3	86*
CCOC(=O)N[C@H](C(=O)N1CCC[C@H]1C(=O)NCCc1ccccc1Cl)C1CCCCC1	.	0	.	.	.	.
COc1cc(OC)cc(C(=O)NN2CCOCC2)c1	-1	0	?	0	-5	.
Oc1cccc2c(NC(=S)Nc3ccc(OC(F)F)cc3)cccc12	11*	10	i	62*	6	80*
Cc1c(O)ccc2c(CN(C)Cc3ccccc3)cc(=O)oc12	0	2	i	84*	16	62*
COc1ccc(C(C(=O)N(C)C2CCCC2)N(Cc2ccc(F)cc2)C(=O)c2ccc3ccccc3c2)cc1OC (stereo not drawn)	.	8	.	.	.	.
O=C(Nc1ccc(Oc2cccc(C(F)(F)F)c2)nc1)c1cccs1	-5	-3	i	50*	21	57*
Cc1ccc(/C=C2\SC(=S)N(CCC(=O)NNC(=O)c3cccnc3)C2=O)cc1	10	7	i	65*	-7	59*
CCOC(=O)N1CCN(C(=O)c2cc(Cl)c(Cl)cc2C(=O)O)CC1	-2	.	i	55*	-11	-6	MPTP abs DR=>100;MPTP cs DR=>80
CCN(CC)S(=O)(=O)c1cccc(NC(=O)COC(=O)c2[nH]c(C)c(C(C)=O)c2C)c1	.	12	i	86*	3	88*
C=C(C)c1cccc(C(C)(C)NC(=O)Nc2ccc(C(C)=O)cc2)c1	-3	8	i	82*	3	83*
O=S(=O)(Nc1ccc(O)c(Sc2nc3ccccc3s2)c1)c1ccc(F)cc1	9	26	i	78*	10	55*
CN1CCN(NC(=O)/C=C/c2cccc(Cl)c2)CC1	3	-2	i	0	-8	.
O=S(=O)(Nc1cc2nc3ccccc3nc2n1Cc1ccccc1)c1ccc(Cl)cc1	12*	15	+	58*	39	36*
CCc1ccccc1NC(=O)c1cc(S(=O)(=O)N2CCc3ccccc32)cn1C	0	3	i	1	3	.
